A short description of assay [1]: ATG_TAL_CIS: Attagene CIS-FACTORIAL HepG2 Assay for human TAL Basal Promoter (AID 2282966; active = hit-call score of the fitted dose curve at least 0.9, where 1 is the maximum; inactive = score below 0.9;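 note: background control endpoint measuring basal TAL promoter reporter mRNA not a specific factor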). To be noted: HepG2 Attagene cis-factorial TAL promoter reporter; actives raise or lower the signal. An outline of the steps:
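HepG2, transient MRTU transfection, 24 h compound exposure; RNA → oligo(dT) RT → PCR → 6-FAM primer extension → HpaI digest → CE fluorescence. Bidirectional curve fit vs DMSO. Background-control readout.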

Assay [2] is described as follows: ATG_TGFb_CIS: Attagene CIS-FACTORIAL HepG2 Assay for human Transforming Growth Factor (TGF) (AID 2282967; active = hit-call score of the fitted dose curve at least 0.9, where 1 is the maximum; inactive = score below 0.9). To be noted: HepG2 Attagene CIS TGFb reporter, mRNA transcription; actives raise or lower the signal. An outline of the steps: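 Endogenous TGFB1-linked transcription factor activity read as reporter mRNA via RT-PCR and capillary electrophoresis, 24 h after dosing transiently transfected HepG2 cells. Gain or loss of signal fitted relative to DMSO.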

Assay [3] can be described thus: ATG_VDRE_CIS: Attagene CIS-FACTORIAL HepG2 Assay for human Vitamin D Receptor Element (VDRE) (AID 2282968; active = hit-call score of the fitted dose curve at least 0.9, where 1 is the maximum; inactive = score below 0.9). To be noted: HepG2 VDRE cis-reporter transcription, actives raise or lower the signal. An outline of the steps: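 Readout is VDRE-driven reporter mRNA reflecting endogenous factor activity in human HepG2 cells, sampled 24 h post-dose. Quantification used labelled RT-PCR products separated by capillary electrophoresis; bidirectional analysis relative to DMSO.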

Assay [4] concerns the target Nuclear receptor subfamily 1 group I member 3 (Homo sapiens) (UniProt Q14994). Kind of assay: ATG_CAR_TRANS: Attagene TRANS-FACTORIAL HepG2 Assay for human Constitutive Androstane Receptor (CAR) (AID 2282969).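 Note: activators raise reporter mRNA above DMSO so AC50 marks induction.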 Particulars: HepG2 Attagene TRANS-FACTORIAL CAR reporter. An outline of the steps: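 Signal is reporter mRNA induction relative to DMSO, measured 24 h after dosing by RT-PCR with fluorescent primer extension and capillary electrophoresis. Human HepG2 liver cells carried transiently transfected chimeric NR-Gal4/GAL4-UAS reporter constructs.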

The target of assay [5] is X-box-binding protein 1 (Homo sapiens) (UniProt P17861). Kind of assay: ATG_Xbp1_CIS: Attagene CIS-FACTORIAL HepG2 Assay for human X-box Binding Protein 1 (XBP1) (AID 2282972; active = hit-call score of the fitted dose curve at least 0.9, where 1 is the maximum; inactive = score below 0.9). Particulars: HepG2 XBP1 cis-element reporter, Attagene multiplex; actives raise or lower the signal. An outline of the steps: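 Reporter transcripts were quantified by RT-PCR with fluorescent primer extension and capillary electrophoresis after 24 h chemical exposure. Cells: transiently transfected HepG2 carrying cis-regulated reporter constructs; data fitted bidirectionally relative to DMSO.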
X-box-binding protein 1 (Homo sapiens), sequence (P17861 whole entry, looked up): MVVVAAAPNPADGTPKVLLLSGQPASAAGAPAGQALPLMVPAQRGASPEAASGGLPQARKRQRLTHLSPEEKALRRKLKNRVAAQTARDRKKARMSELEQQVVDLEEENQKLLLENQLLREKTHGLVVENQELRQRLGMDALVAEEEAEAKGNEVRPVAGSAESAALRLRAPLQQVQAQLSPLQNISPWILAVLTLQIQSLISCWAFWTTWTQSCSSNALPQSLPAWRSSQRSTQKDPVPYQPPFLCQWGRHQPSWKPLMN

Assay [6] in a line: ATG_GAL4_TRANS: Attagene TRANS-FACTORIAL HepG2 Assay for GAL4 (Internal Marker) (AID 2282976). To be noted: HepG2 Attagene TRANS GAL4 internal marker reporter. An outline of the steps: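 RT-PCR/capillary electrophoresis readout of reporter mRNA. HepG2, transient MRTU transfection (GAL4-UAS reporters), 24 h compound exposure. Background-control endpoint, positive direction vs DMSO baseline.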

For assay [7], the target named is Bile acid receptor (Homo sapiens) (UniProt Q96RI1). Kind of assay: ATG_FXR_TRANS: Attagene TRANS-FACTORIAL HepG2 Assay for Farnesoid X Receptor (FXR) (AID 2282979).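 Note: hits raise reporter mRNA above DMSO so AC50 marks FXR activation.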 Particulars: HepG2 Attagene TRANS FXR-GAL4 reporter transcription. An outline of the steps: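 Read-out: fluorescent reporter transcripts quantified by capillary electrophoresis after RT-PCR of total RNA. Source cells were HepG2 transiently carrying chimeric NR-GAL4 plus GAL4-UAS reporter units, dosed 24 h. Activity fitted upward relative to DMSO baseline.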
Bile acid receptor (Homo sapiens), sequence (Q96RI1 whole entry, looked up, the tested form may be a part): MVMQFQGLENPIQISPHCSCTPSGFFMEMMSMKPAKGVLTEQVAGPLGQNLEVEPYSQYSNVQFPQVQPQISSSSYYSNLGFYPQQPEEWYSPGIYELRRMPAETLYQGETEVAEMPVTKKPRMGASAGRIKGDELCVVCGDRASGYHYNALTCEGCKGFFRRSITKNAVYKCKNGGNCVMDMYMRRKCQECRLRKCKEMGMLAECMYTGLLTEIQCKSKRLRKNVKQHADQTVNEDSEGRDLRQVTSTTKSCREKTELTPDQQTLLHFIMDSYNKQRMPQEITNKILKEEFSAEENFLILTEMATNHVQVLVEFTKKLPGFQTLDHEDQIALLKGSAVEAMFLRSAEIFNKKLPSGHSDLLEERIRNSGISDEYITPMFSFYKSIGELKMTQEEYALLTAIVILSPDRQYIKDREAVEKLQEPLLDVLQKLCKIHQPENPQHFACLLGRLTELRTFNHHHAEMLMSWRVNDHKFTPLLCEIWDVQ

The target in assay [8] is Oxysterols receptor LXR-alpha (Homo sapiens) (UniProt Q13133). Kind of assay: ATG_LXRa_TRANS: Attagene TRANS-FACTORIAL HepG2 Assay for human Liver X Receptor alpha (LXRa) (AID 2282980). Particulars: HepG2 Attagene TRANS reporter, LXRa transactivation. An outline of the steps: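 Read-out: reporter transcript levels by RT-PCR plus capillary electrophoresis, fluorescence intensity. Transiently transfected HepG2, exogenous NR-GAL4 chimera, GAL4-UAS reporters; 24 h compound exposure. Activity = increase over DMSO negative control.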
Oxysterols receptor LXR-alpha (Homo sapiens), sequence (Q13133 whole entry, looked up, the tested form may be a part): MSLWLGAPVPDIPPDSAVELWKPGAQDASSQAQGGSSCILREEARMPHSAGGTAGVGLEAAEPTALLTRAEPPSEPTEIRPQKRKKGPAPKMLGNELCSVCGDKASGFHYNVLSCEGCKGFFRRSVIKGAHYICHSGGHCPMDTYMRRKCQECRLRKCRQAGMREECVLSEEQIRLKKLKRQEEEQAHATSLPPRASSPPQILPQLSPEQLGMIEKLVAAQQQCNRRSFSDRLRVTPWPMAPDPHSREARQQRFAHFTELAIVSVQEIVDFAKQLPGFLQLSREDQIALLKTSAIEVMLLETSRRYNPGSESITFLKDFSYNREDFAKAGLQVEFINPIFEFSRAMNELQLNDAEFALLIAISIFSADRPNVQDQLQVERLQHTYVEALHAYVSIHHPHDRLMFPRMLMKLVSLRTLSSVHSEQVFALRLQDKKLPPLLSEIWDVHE

Assay [9] concerns the target Oxysterols receptor LXR-beta (Homo sapiens) (UniProt P55055). The assay can be described thus: ATG_LXRb_TRANS: Attagene TRANS-FACTORIAL HepG2 Assay for human Liver X Receptor beta (LXRb) (AID 2282981). To be noted: HepG2 Attagene TRANS GAL4-LXRb reporter, mRNA. An outline of the steps:
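After 24 h chemical treatment of transfected HepG2 cells carrying exogenous NR-Gal4 chimeras, reporter mRNA was quantified by fluorescent RT-PCR and capillary electrophoresis; activity taken as increase over DMSO controls.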

Assay [10] deals with Hepatocyte nuclear factor 4-alpha (Homo sapiens) (UniProt P41235). Kind of assay: ATG_HNF4a_TRANS: Attagene TRANS-FACTORIAL HepG2 Assay for human Hepatocyte Nuclear Factor 4 alpha (HNF4a) (AID 2282982). Particulars: HepG2 HNF4a transactivation reporter, mRNA readout. An outline of the steps:
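Activity of an exogenous HNF4a–Gal4 fusion scored as induced GAL4-UAS reporter transcripts after 24 h chemical exposure of transfected human HepG2 cells. Read-out via RT-PCR with 6-FAM labelling and capillary electrophoresis; rise over DMSO baseline.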

Assay [11] in a line: ATG_M_06_TRANS: Attagene TRANS-FACTORIAL HepG2 Assay for M06 Transcription Factor (Internal Marker) (AID 2282983). To be noted: HepG2 Attagene TRANS M06 internal marker reporter. An outline of the steps: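 Read-out: fluorescent reporter cDNA fragments resolved by capillary electrophoresis after RT-PCR and HpaI cut. Source cells were HepG2 carrying transfected multi-reporter GAL4 constructs, dosed 24 h. Increase over DMSO control analysed.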

The target in assay [12] is Transcriptional activator Myb (Homo sapiens) (UniProt P10242). Kind of assay: ATG_Myb_CIS: Attagene CIS-FACTORIAL HepG2 Assay for human Myeloblastosis (Myb) Proto-Oncogene Transcription Factor (AID 2282986; active = hit-call score of the fitted dose curve at least 0.9, where 1 is the maximum; inactive = score below 0.9). Particulars: HepG2 Attagene CIS-FACTORIAL Myb reporter transcription; actives raise or lower the signal. An outline of the steps:
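Transiently transfected HepG2 cells carrying a multiplexed cis-promoter reporter set report endogenous Myb activity after 24 h compound exposure. Reporter mRNA is read by RT-PCR with capillary electrophoresis of fluorescent products, fitted bidirectionally against DMSO.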

For assay [13], the target named is Nuclear respiratory factor 1 (Homo sapiens) (UniProt Q16656). Kind of assay: ATG_NRF1_CIS: Attagene CIS-FACTORIAL HepG2 Assay for human Nuclear Respiratory Factor 1 (NRF1) Orphan Gene (AID 2282987; active = hit-call score of the fitted dose curve at least 0.9, where 1 is the maximum; inactive = score below 0.9). To be noted: HepG2 NRF1 cis-element reporter, Attagene multiplex; actives raise or lower the signal. An outline of the steps:
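HepG2 cells transiently transfected with multiple cis-regulated reporter units, exposed 24 h. Reporter mRNAs measured by RT-PCR, fluorescent labelling, HpaI digestion and capillary electrophoresis; bidirectional fitting against DMSO.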

A short description of assay [14]: ATG_M_32_TRANS: Attagene TRANS-FACTORIAL HepG2 Assay for M32 Transcription Factor (Internal Marker) (AID 2282984).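 Note: transcript level of a background control reporter unit measured by RT-PCR and capillary electrophoresis.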 Particulars: HepG2 Attagene TRANS M32 internal marker reporter. An outline of the steps:
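Internal background reporter in transfected HepG2: after 24 h chemical exposure, RNA reverse-transcribed, reporter cDNA amplified, fluorescently labelled and HpaI-cut, then sized by capillary electrophoresis. Gain of signal fitted against DMSO control.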

Assay [15] in a line: ATG_NFI_CIS: Attagene CIS-FACTORIAL HepG2 Assay for human Nuclear Factor I (NFI) (AID 2282989; active = hit-call score of the fitted dose curve at least 0.9, where 1 is the maximum; inactive = score below 0.9). Particulars: HepG2 cis-regulatory reporter, NFI response element transcription; actives raise or lower the signal. An outline of the steps:
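Reporter transcripts were measured by RT-PCR with fluorescent primer extension and capillary electrophoresis 24 h post-treatment. HepG2 cells carried transiently transfected cis-regulated reporter constructs reporting endogenous factor activity; gain or loss fitted against DMSO baseline.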

Assay [16] addresses Steroid hormone receptor ERR1 (Homo sapiens) (UniProt P11474). Kind of assay: ATG_ERRa_TRANS: Attagene TRANS-FACTORIAL HepG2 Assay for human Estrogen-Related Receptor alpha (ERRa) (AID 2282971). Particulars: HepG2 Attagene TRANS reporter, ERRa transactivation. An outline of the steps: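 Transfected HepG2, 24 h dosing, ERRa-Gal4 chimera driving GAL4-UAS reporter. Readout: reporter mRNA via RT-PCR plus capillary electrophoresis (fluorescence). Positive direction vs DMSO control.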

Assay [17] in a line: ATG_M_19_TRANS: Attagene TRANS-FACTORIAL HepG2 Assay for M19 Transcription Factor (Internal Marker) (AID 2282974). Particulars: HepG2 Attagene TRANS-FACTORIAL M19 internal marker reporter. An outline of the steps:
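HepG2 transiently transfected with GAL4-UAS multiplex reporter constructs, exposed 24 h; reporter RNA quantified by RT-PCR, 6-FAM labeling, HpaI digestion and capillary electrophoresis; internal background marker fitted upward versus DMSO.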

In assay [18] the target is Estrogen-related receptor gamma (Homo sapiens) (UniProt P62508). The assay can be described thus: ATG_ERRg_TRANS: Attagene TRANS-FACTORIAL HepG2 Assay for human Estrogen-Related Receptor gamma (ERRg) (AID 2282977).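 Note: hits increase reporter signal over DMSO so potencies reflect activators.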 Particulars: HepG2 Attagene TRANS reporter, ERRg transactivation. An outline of the steps:
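Exogenous NR-Gal4 chimera activity measured as reporter transcript induction after 24 h in transiently transfected HepG2 cells. RNA reverse-transcribed, PCR-amplified, 6-FAM-labelled and resolved by capillary electrophoresis; increase over DMSO baseline.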

Assay [19] deals with Glucocorticoid receptor (Homo sapiens) (UniProt P04150). The assay can be described thus: ATG_GR_TRANS: Attagene TRANS-FACTORIAL HepG2 Assay for human Glucocorticoid Receptor (GR) (AID 2282978).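 Note: activators score as hits since higher reporter transcript over DMSO is fitted.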 To be noted: HepG2 Attagene TRANS GR reporter, mRNA transcription. An outline of the steps: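 HepG2 cells transiently transfected with GAL4-UAS reporter units and exogenous GR-Gal4 chimera, dosed 24 h. Reporter mRNA by RT-PCR, FAM labeling, HpaI digest and capillary electrophoresis; gain-of-signal fit versus DMSO.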

Assay [20] has as its target Nuclear receptor subfamily 4 group A member 2 (Homo sapiens) (UniProt P43354). The assay can be described thus: ATG_NURR1_TRANS: Attagene TRANS-FACTORIAL HepG2 Assay for human Nuclear Receptor Related Protein 1 (NURR1) (AID 2282985). To be noted: HepG2 Attagene TRANS reporter, mRNA readout. An outline of the steps:
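Reporter transcript induction, measured by RT-PCR with fluorescent labelling, HpaI digestion and capillary electrophoresis, after 24 hr dosing of human HepG2 cells transiently expressing an exogenous NR-Gal4 fusion with GAL4-UAS-driven reporters; DMSO as baseline.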

As a reminder, the AC50 is the concentration at which the activity in the assay is half-maximal.

Records with an inconclusive call do not appear. The source made the active and inactive calls. Rule for the calls, unless noted: active = hit-call score of the fitted dose curve at least 0.9, where 1 is the maximum; inconclusive = response in the unintended direction; inactive = score below 0.9.

Transcriptional activator Myb (Homo sapiens), sequence (P10242 whole entry, looked up): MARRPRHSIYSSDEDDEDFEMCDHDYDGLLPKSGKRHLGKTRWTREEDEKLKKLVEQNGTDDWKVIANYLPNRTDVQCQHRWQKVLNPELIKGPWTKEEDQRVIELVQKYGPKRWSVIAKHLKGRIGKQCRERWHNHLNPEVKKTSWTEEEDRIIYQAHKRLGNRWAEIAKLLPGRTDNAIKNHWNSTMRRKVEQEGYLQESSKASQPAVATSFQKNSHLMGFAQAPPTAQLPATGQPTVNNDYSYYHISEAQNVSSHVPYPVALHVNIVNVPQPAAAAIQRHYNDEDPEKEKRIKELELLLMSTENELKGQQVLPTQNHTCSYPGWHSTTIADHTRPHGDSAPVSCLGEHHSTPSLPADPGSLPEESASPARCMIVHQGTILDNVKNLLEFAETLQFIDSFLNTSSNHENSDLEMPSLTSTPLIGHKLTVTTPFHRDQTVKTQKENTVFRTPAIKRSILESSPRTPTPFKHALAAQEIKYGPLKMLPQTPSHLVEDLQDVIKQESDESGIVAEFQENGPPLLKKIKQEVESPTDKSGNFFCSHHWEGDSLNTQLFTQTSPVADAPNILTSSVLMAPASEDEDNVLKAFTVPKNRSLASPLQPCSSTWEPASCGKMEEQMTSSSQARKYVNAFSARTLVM
Oxysterols receptor LXR-beta (Homo sapiens), sequence (P55055 whole entry, looked up, the tested form may be a part): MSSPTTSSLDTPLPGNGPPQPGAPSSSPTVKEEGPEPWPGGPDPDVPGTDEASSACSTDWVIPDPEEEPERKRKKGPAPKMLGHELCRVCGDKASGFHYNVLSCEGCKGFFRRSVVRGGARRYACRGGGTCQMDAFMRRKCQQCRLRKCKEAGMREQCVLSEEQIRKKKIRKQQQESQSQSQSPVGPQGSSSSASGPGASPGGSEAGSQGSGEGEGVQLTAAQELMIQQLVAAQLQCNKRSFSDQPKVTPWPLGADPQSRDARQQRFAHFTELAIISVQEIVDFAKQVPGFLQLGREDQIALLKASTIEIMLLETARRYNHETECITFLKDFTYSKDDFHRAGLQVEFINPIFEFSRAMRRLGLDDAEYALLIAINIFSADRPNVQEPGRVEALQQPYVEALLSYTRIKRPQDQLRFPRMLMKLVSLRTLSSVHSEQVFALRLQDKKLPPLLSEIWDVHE
Nuclear receptor subfamily 4 group A member 2 (Homo sapiens), sequence (P43354 whole entry, looked up, the tested form may be a part): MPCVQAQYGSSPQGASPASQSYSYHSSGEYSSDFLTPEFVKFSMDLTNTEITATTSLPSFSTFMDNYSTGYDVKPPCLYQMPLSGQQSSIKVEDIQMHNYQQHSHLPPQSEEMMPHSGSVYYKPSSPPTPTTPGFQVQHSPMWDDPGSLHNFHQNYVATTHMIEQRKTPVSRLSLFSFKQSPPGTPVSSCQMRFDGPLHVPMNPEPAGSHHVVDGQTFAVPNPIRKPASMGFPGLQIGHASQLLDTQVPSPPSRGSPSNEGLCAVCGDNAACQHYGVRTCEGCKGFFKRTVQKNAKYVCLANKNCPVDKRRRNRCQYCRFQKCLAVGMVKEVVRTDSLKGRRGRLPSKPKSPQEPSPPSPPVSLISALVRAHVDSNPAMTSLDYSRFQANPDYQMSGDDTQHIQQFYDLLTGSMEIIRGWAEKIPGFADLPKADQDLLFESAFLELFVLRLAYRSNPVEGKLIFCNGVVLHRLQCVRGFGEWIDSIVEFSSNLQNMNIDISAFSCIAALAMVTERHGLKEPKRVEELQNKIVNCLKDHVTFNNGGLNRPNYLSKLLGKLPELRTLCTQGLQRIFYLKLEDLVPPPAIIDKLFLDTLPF
Hepatocyte nuclear factor 4-alpha (Homo sapiens), sequence (P41235 whole entry, looked up, the tested form may be a part): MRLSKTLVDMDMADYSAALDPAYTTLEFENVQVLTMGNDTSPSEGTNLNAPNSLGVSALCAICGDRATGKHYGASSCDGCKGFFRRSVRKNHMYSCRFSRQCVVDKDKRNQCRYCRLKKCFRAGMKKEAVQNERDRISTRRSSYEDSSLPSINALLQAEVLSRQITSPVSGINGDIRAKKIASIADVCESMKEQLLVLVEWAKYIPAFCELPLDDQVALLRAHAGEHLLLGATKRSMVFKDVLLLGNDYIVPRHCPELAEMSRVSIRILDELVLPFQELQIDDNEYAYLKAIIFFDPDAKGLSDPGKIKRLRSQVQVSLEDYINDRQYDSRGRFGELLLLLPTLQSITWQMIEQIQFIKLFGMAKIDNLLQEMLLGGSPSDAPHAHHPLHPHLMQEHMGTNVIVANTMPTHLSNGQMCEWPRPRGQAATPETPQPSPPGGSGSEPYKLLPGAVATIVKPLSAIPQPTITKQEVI
Nuclear respiratory factor 1 (Homo sapiens), sequence (Q16656 whole entry, looked up): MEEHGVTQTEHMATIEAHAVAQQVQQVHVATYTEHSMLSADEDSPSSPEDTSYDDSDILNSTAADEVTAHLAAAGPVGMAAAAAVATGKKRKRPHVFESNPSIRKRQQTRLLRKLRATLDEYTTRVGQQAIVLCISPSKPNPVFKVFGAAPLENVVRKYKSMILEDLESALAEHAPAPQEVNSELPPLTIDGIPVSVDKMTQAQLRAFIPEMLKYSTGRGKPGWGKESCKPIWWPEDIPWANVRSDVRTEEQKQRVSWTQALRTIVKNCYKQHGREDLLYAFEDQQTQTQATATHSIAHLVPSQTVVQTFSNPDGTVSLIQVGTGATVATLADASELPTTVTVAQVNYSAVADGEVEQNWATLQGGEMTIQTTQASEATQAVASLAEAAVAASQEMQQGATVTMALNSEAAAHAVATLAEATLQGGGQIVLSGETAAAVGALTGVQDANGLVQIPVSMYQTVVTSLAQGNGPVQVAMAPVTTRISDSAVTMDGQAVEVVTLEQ
Nuclear receptor subfamily 1 group I member 3 (Homo sapiens), sequence (Q14994 whole entry, looked up, the tested form may be a part): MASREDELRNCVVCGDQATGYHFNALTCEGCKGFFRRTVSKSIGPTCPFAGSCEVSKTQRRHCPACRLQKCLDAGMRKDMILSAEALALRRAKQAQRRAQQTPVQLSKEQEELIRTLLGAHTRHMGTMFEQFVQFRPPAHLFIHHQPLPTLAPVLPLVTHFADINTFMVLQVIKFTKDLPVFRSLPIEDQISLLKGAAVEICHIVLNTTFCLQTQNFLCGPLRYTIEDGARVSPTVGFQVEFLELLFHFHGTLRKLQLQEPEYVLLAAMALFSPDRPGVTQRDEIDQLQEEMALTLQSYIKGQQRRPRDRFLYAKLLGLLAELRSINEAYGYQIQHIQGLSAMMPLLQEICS
Steroid hormone receptor ERR1 (Homo sapiens), sequence (P11474 whole entry, looked up, the tested form may be a part): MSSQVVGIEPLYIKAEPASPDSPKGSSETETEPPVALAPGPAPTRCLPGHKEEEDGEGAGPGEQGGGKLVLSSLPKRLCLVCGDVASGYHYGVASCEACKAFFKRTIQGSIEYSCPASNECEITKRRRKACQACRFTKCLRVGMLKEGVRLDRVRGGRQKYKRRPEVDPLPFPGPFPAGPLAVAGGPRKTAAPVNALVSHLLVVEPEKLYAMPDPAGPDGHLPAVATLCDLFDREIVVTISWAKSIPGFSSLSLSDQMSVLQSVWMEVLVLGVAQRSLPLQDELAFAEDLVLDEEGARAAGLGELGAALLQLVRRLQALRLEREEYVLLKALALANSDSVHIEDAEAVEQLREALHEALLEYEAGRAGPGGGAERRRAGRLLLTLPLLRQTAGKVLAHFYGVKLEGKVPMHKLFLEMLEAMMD

In the case of `O=C(O)COCC(=O)O`, the outcome in [1], in assay [2], in assay [3], in [4], in assay [5] and in assay [6] was inactive. In addition, the compound was classed as inactive in [7], in [8], in assay [9], in assay [10], in assay [11] and in assay [12]. The result in [13] was inactive.
Take `Oc1ccc2cc(SSc3ccc4cc(O)ccc4c3)ccc2c1`: the result in assay [1], in [2], in assay [4], in assay [6], in [7] and in assay [8] was inactive. For the same compound, the compound was classed as inactive in assay [9], in [10], in assay [11], in [14], in assay [12] and in assay [13]. The AC50 in [3] is 27.6 µM (active); in assay [5], 40.2 µM (active); in [15], 34.1 µM (active).
Turning to `CC(C)(C)CC(C)(C)c1ccc(OCCOCC[N+](C)(C)Cc2ccccc2)cc1`, the compound was called inactive in [1], in assay [2], in assay [3], in [16], in assay [5] and in assay [17]. Also, the result in assay [18], in assay [19], in assay [7], in assay [10], in assay [20] and in assay [12] was inactive. The call in assay [13] and in assay [15] was inactive.
For the compound `Cc1ccc(-c2ccccc2)cc1`, the compound was called inactive in assay [1], in [2], in [3], in assay [4], in assay [5] and in assay [11]. Also, the result in assay [20], in [12] and in assay [13] was inactive.
For `CC(C)=CCCC(C)CC(=O)O` (stereo not drawn), the compound was called inactive in assay [1], in assay [2], in assay [3], in assay [4], in assay [5] and in assay [8]. In addition, the result in [9], in assay [10], in [11], in assay [20], in assay [13] and in [15] was inactive.

These data come from PubChem BioAssay (EPA / NIEHS).
